Common to all, as to assay: DAPPL (digital affinity profiling via proximity ligation, sequencing); 10 mM Tris-HCl pH 7.5, 50 mM NaCl, 1 mM DTT, 4% glycerol, room temperature, 30 min; GST-TFs on glutathione beads, 16-mer random dsDNA library, 0.1% formaldehyde crosslink after washing; high values mean tight binding
One assay deals with T1, FEV (Homo sapiens, UniProt Q99581 1-238).
T1 sequence: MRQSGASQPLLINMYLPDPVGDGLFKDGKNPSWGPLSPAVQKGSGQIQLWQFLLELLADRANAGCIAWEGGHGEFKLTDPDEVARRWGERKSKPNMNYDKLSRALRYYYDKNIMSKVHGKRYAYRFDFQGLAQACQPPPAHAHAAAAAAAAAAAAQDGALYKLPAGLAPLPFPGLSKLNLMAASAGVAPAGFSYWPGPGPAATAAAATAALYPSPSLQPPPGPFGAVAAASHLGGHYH
The settings on record: protein: recombinant; tags: N-terminal GST; dsDNA, one strand shown. The procedure, abridged:
(§1)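 After expression in yeast as GST fusions, human transcription factors were bound to glutathione beads, DNA-barcoded and mixed with a tag-only sample. The pools were incubated with 200 nmole of a 16-mer random double-stranded DNA library in Tris/NaCl/DTT/glycerol buffer (30 min, room temperature), washed and crosslinked with 0.1% formaldehyde. Proximity ligation with BsaI/T4 ligase ran for 1 h at 37 °C, before PCR amplification and sequencing on an Illumina NextSeq500. Binding signal is a hexamer's read frequency for a factor divided by its frequency for the tag-only sample.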

In another assay the target is ETV5 (Homo sapiens, UniProt P41161 1-510). The settings on record: protein: recombinant; tags: N-terminal GST; dsDNA, one strand shown. The procedure, abridged:
as §1

A further assay addresses HSF1 (Homo sapiens, UniProt Q00613 1-529). The settings on record: protein: recombinant; tags: N-terminal GST; chain copies: 3; dsDNA, one strand shown. The procedure, abridged:
as §1

The target of the next assay is T2, SPIC (Homo sapiens, UniProt Q8N5J4 1-248).
T2 sequence: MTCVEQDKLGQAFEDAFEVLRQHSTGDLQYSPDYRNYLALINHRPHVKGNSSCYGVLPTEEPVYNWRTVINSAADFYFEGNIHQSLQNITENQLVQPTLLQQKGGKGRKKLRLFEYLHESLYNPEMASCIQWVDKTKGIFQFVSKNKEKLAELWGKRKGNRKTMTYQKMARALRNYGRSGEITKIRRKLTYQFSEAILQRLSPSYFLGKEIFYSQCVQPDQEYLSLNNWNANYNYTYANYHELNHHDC
The settings on record: protein: recombinant; tags: N-terminal GST; dsDNA, one strand shown. In short, it runs like this:
as §1

In another assay the target is ELF4 (Homo sapiens, UniProt Q99607 1-663). The settings on record: protein: recombinant; tags: N-terminal GST; dsDNA, one strand shown. In short, it runs like this:
as §1

The next assay concerns the target T3, ELK4 (Homo sapiens, UniProt P28324-2 1-405).
T3 sequence: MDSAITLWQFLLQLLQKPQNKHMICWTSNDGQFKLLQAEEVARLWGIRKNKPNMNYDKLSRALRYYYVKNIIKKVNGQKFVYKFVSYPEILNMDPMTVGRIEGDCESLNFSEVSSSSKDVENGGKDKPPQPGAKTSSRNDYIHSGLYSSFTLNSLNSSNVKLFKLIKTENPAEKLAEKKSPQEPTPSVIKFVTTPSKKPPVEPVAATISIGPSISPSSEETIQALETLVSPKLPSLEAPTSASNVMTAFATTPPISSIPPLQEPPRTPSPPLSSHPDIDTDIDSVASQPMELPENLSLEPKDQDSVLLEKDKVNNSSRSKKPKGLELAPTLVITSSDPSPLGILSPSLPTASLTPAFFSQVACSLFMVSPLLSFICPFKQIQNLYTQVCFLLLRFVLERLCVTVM
The settings on record: protein: recombinant; tags: N-terminal GST; dsDNA, one strand shown. In short, it runs like this:
as §1

A further assay deals with T4, ETV2 (Homo sapiens, UniProt O00321 1-342).
T4 sequence: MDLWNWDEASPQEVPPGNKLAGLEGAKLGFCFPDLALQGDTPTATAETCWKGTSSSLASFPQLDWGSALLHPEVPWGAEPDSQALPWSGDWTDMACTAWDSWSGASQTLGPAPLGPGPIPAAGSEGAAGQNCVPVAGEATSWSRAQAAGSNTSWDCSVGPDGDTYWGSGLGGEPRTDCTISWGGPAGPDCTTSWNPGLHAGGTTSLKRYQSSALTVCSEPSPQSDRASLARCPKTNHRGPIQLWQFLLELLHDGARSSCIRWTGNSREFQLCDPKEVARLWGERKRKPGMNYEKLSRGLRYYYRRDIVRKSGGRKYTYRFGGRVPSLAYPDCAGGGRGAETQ
The settings on record: protein: recombinant; tags: N-terminal GST; dsDNA, one strand shown. The procedure, abridged: as §1

A further assay addresses T5, ELF3 (Homo sapiens, UniProt P78545 1-371).
T5 sequence: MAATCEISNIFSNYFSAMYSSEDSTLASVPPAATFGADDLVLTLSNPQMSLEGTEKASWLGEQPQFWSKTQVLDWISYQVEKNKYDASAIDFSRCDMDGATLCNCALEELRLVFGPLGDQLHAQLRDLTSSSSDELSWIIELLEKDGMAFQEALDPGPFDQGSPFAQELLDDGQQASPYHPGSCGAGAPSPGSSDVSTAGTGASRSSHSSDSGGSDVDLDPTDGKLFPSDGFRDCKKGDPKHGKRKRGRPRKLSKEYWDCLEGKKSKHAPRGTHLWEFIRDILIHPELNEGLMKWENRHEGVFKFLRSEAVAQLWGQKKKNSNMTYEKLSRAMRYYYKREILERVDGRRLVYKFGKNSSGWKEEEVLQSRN
The settings on record: protein: recombinant; tags: N-terminal GST; dsDNA, one strand shown. The procedure, abridged:
as §1

The target of the next assay is CRX (Homo sapiens, UniProt O43186 1-299). The settings on record: protein: recombinant; tags: N-terminal GST; dsDNA, one strand shown. The procedure, abridged:
as §1

Another assay deals with ETV1 (Homo sapiens, UniProt P50549 1-477). The settings on record: protein: recombinant; tags: N-terminal GST; dsDNA, one strand shown. The procedure, abridged: as §1
ETV1, sequence (P50549 whole entry): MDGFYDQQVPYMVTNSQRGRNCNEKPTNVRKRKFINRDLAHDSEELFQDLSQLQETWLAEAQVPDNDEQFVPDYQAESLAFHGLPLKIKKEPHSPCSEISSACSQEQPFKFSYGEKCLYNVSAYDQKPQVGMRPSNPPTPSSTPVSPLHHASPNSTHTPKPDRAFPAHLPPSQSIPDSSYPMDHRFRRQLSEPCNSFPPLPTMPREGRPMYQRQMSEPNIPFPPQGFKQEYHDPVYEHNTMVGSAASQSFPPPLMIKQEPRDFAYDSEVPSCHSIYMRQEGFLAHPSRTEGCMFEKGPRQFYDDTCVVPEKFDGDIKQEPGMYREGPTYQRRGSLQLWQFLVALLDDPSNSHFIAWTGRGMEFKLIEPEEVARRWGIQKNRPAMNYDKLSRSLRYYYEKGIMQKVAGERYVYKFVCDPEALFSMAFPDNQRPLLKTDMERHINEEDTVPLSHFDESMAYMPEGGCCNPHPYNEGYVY

The record followed here is PMC7862700, “An all-to-all approach to the identification of sequence-specific readers for epigenetic DNA modifications on cytosine”.

HSF1, sequence (Q00613 whole entry): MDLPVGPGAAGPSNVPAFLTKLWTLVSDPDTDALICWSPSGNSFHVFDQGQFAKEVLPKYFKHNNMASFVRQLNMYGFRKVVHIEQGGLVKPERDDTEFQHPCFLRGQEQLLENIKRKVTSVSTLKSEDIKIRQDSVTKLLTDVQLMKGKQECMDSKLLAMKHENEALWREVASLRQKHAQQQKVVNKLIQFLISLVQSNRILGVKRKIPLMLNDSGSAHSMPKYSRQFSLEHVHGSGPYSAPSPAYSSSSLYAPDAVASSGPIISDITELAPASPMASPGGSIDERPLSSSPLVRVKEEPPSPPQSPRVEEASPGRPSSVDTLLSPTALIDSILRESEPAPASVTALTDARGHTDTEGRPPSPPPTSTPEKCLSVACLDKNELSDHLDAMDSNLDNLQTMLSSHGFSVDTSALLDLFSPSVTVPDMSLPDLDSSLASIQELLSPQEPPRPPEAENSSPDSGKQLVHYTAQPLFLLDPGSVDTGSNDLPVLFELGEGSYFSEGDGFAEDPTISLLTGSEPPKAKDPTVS
ELF4, sequence (Q99607 whole entry): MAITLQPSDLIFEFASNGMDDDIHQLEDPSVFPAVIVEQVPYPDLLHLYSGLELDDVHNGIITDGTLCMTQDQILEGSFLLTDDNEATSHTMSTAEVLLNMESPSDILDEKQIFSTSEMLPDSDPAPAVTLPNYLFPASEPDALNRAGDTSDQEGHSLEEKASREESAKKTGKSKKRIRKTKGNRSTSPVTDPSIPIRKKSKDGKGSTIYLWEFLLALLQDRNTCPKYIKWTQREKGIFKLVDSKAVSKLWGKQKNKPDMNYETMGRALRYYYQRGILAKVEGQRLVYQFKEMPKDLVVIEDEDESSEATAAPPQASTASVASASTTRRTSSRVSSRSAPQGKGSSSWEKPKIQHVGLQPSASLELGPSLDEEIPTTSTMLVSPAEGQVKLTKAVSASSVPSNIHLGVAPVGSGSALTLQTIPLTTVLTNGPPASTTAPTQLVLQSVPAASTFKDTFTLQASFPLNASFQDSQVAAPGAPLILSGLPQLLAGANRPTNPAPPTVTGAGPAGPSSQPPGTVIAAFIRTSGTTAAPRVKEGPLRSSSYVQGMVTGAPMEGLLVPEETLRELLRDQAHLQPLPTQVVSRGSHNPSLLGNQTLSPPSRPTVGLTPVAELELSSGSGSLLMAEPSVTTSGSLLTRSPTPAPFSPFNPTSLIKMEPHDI
CRX, sequence (O43186 whole entry): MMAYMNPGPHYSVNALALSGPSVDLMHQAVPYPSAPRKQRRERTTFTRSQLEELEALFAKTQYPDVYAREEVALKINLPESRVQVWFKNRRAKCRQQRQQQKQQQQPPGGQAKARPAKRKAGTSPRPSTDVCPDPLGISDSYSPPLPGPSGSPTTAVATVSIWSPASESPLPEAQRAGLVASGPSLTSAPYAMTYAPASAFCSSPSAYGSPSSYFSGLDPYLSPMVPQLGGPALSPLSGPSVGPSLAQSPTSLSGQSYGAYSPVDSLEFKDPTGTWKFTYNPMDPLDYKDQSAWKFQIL
ETV5, sequence (P41161 whole entry): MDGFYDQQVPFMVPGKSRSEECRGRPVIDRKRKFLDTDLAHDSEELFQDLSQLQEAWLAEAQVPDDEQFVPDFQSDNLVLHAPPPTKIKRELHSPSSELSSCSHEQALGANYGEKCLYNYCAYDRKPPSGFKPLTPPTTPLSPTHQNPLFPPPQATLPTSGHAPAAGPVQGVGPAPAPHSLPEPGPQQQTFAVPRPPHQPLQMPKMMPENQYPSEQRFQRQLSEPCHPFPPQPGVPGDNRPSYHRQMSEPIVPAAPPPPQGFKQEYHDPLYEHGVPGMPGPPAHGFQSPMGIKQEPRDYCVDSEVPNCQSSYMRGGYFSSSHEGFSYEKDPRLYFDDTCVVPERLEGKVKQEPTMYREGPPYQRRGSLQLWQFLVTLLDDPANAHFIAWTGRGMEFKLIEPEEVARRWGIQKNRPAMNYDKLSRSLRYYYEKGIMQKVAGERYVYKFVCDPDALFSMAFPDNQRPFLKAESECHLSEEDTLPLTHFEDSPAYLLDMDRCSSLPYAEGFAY

With GTTATT, the binding signal in the assay with FEV was 1.08 fold enrichment (6-mer frequency, TF over GST control); with ETV5, 1.26 fold enrichment (6-mer frequency, TF over GST control); with HSF1 it was 1.19 fold enrichment (6-mer frequency, TF over GST control); with SPIC, 1.29 fold enrichment (6-mer frequency, TF over GST control); with ELF4, 1.16 fold enrichment (6-mer frequency, TF over GST control); with ELK4 it was 1.17 fold enrichment (6-mer frequency, TF over GST control). The binding signal with ETV2 is 1.27 fold enrichment (6-mer frequency, TF over GST control); in the assay with ELF3 it was 1.22 fold enrichment (6-mer frequency, TF over GST control); with CRX, 1.32 fold enrichment (6-mer frequency, TF over GST control); with ETV1, 1.12 fold enrichment (6-mer frequency, TF over GST control).

As to TTTATC, the binding signal is 1.14 fold enrichment (6-mer frequency, TF over GST control) in the assay with FEV; 1.2 fold enrichment (6-mer frequency, TF over GST control) with ETV5; 1.65 fold enrichment (6-mer frequency, TF over GST control) with HSF1; 1.26 fold enrichment (6-mer frequency, TF over GST control) in the assay with SPIC; 1.2 fold enrichment (6-mer frequency, TF over GST control) in the assay with ELF4; 1.4 fold enrichment (6-mer frequency, TF over GST control) with ELK4. The binding signal with ETV2 is 1.24 fold enrichment (6-mer frequency, TF over GST control); with ELF3, 1.18 fold enrichment (6-mer frequency, TF over GST control); with CRX, 2.15 fold enrichment (6-mer frequency, TF over GST control); with ETV1 it was 1.18 fold enrichment (6-mer frequency, TF over GST control).

On to GATTCC, for which the binding signal with FEV was 1.09 fold enrichment (6-mer frequency, TF over GST control); in the assay with ETV5, 1.21 fold enrichment (6-mer frequency, TF over GST control); in the assay with HSF1, 1.34 fold enrichment (6-mer frequency, TF over GST control); in the assay with SPIC it was 1.18 fold enrichment (6-mer frequency, TF over GST control); in the assay with ELF4, 1.19 fold enrichment (6-mer frequency, TF over GST control); with ELK4, 1.13 fold enrichment (6-mer frequency, TF over GST control). Besides, the binding signal with ETV2 was 1.13 fold enrichment (6-mer frequency, TF over GST control); with ELF3, 1.09 fold enrichment (6-mer frequency, TF over GST control); in the assay with CRX it was 1.15 fold enrichment (6-mer frequency, TF over GST control); with ETV1 it was 1.21 fold enrichment (6-mer frequency, TF over GST control).

For CTCAAG, the binding signal with FEV is 1.16 fold enrichment (6-mer frequency, TF over GST control); in the assay with ETV5 it was 1.14 fold enrichment (6-mer frequency, TF over GST control); with HSF1 it was 1.19 fold enrichment (6-mer frequency, TF over GST control); with SPIC, 1.1 fold enrichment (6-mer frequency, TF over GST control); with ELF4, 1.19 fold enrichment (6-mer frequency, TF over GST control); in the assay with ELK4, 1.09 fold enrichment (6-mer frequency, TF over GST control). Besides, the binding signal with ETV2 is 1.11 fold enrichment (6-mer frequency, TF over GST control); in the assay with ELF3 it was 1.22 fold enrichment (6-mer frequency, TF over GST control); in the assay with CRX, 1.2 fold enrichment (6-mer frequency, TF over GST control); with ETV1, 1.21 fold enrichment (6-mer frequency, TF over GST control).

As for GCACTA, the binding signal in the assay with FEV is 1.19 fold enrichment (6-mer frequency, TF over GST control); in the assay with ETV5 it was 1.13 fold enrichment (6-mer frequency, TF over GST control); with HSF1 it was 1.11 fold enrichment (6-mer frequency, TF over GST control); with SPIC, 1.12 fold enrichment (6-mer frequency, TF over GST control); with ELF4 it was 1.27 fold enrichment (6-mer frequency, TF over GST control); with ELK4 it was 1.13 fold enrichment (6-mer frequency, TF over GST control). In addition, the binding signal with ETV2 was 1.22 fold enrichment (6-mer frequency, TF over GST control); with ELF3, 1.29 fold enrichment (6-mer frequency, TF over GST control); with CRX, 1.17 fold enrichment (6-mer frequency, TF over GST control); with ETV1, 1.15 fold enrichment (6-mer frequency, TF over GST control).

In the case of TGGGAT, the binding signal in the assay with FEV was 1.18 fold enrichment (6-mer frequency, TF over GST control); with ETV5, 1.19 fold enrichment (6-mer frequency, TF over GST control); with HSF1, 1.47 fold enrichment (6-mer frequency, TF over GST control); in the assay with SPIC, 1.17 fold enrichment (6-mer frequency, TF over GST control); with ELF4, 1.2 fold enrichment (6-mer frequency, TF over GST control); in the assay with ELK4, 1.39 fold enrichment (6-mer frequency, TF over GST control). The binding signal with ETV2 was 1.14 fold enrichment (6-mer frequency, TF over GST control); with ELF3 it was 1.12 fold enrichment (6-mer frequency, TF over GST control); with CRX, 1.9 fold enrichment (6-mer frequency, TF over GST control); in the assay with ETV1, 1.25 fold enrichment (6-mer frequency, TF over GST control).

For TACGAA, the binding signal with FEV is 1.29 fold enrichment (6-mer frequency, TF over GST control); in the assay with ETV5, 1.21 fold enrichment (6-mer frequency, TF over GST control); with HSF1, 1.38 fold enrichment (6-mer frequency, TF over GST control); with SPIC, 1.11 fold enrichment (6-mer frequency, TF over GST control); with ELF4 it was 1.31 fold enrichment (6-mer frequency, TF over GST control); with ELK4, 1.23 fold enrichment (6-mer frequency, TF over GST control). Besides, the binding signal was 1.16 fold enrichment (6-mer frequency, TF over GST control) in the assay with ETV2; 1.25 fold enrichment (6-mer frequency, TF over GST control) with ELF3; 1.32 fold enrichment (6-mer frequency, TF over GST control) in the assay with CRX; 1.24 fold enrichment (6-mer frequency, TF over GST control) with ETV1.

Turning to CTGTCT, the binding signal is 1.42 fold enrichment (6-mer frequency, TF over GST control) in the assay with FEV; 1.4 fold enrichment (6-mer frequency, TF over GST control) in the assay with ETV5; 1.22 fold enrichment (6-mer frequency, TF over GST control) in the assay with HSF1; 1.56 fold enrichment (6-mer frequency, TF over GST control) in the assay with SPIC; 1.38 fold enrichment (6-mer frequency, TF over GST control) in the assay with ELF4; 1.46 fold enrichment (6-mer frequency, TF over GST control) with ELK4. Moreover, the binding signal was 1.26 fold enrichment (6-mer frequency, TF over GST control) with ETV2; 1.47 fold enrichment (6-mer frequency, TF over GST control) in the assay with ELF3; 1.09 fold enrichment (6-mer frequency, TF over GST control) in the assay with CRX; 1.4 fold enrichment (6-mer frequency, TF over GST control) with ETV1.
